Compounds with a hit are over-represented: about 0.54% of the library has one in this group of screens.
Vc quorum ag = inducers of Vibrio cholerae quorum light production without autoinducers, primary screen, BH1578 luxS cqsA deficient, single point; 350,000 tested, 0.16% active; AID 588436, 2011; V. cholerae BH1578 lux reporter, luminescence, 6 h; activation, % at 18.7 µM; in the data active = activation mostly above about 9.7%, no sharp cut-off
FadD28 FP inh = inhibitors of FadD28 bisubstrate probe binding, primary screen, biochemical, fluorescence polarization, single point; inhibition, % at 12.5 µM; 360,000 tested, 0.22% active; AID 588549, 2011; in the data active = inhibition above about 8.5%, passing the limit was not always enough
Mtb BioA inh = M. tuberculosis BioA enzyme inhibitors, primary screen, biochemical, plate reader, single point, HTS; purified M. tuberculosis BioA enzyme; AID 602481, 2012; 360,000 tested, 0.096% active; 7,8-diaminopelargonic acid synthase BioA (Mycobacterium tuberculosis); inhibition, % at 9.99 µM; in the data active = inhibition above about 40%
TcdB inh = TcdB glycohydrolase inhibitors, primary screen, biochemical, single point, plate reader; TcdB glycohydrolase enzymatic assay; Toxin B (Clostridioides difficile), P18177; inhibition, % at 9.99 µM; 350,000 tested, 0.24% active; AID 652162, 2013; in the data active = inhibition above about 10%
Target sequence (P18177 whole entry, looked up): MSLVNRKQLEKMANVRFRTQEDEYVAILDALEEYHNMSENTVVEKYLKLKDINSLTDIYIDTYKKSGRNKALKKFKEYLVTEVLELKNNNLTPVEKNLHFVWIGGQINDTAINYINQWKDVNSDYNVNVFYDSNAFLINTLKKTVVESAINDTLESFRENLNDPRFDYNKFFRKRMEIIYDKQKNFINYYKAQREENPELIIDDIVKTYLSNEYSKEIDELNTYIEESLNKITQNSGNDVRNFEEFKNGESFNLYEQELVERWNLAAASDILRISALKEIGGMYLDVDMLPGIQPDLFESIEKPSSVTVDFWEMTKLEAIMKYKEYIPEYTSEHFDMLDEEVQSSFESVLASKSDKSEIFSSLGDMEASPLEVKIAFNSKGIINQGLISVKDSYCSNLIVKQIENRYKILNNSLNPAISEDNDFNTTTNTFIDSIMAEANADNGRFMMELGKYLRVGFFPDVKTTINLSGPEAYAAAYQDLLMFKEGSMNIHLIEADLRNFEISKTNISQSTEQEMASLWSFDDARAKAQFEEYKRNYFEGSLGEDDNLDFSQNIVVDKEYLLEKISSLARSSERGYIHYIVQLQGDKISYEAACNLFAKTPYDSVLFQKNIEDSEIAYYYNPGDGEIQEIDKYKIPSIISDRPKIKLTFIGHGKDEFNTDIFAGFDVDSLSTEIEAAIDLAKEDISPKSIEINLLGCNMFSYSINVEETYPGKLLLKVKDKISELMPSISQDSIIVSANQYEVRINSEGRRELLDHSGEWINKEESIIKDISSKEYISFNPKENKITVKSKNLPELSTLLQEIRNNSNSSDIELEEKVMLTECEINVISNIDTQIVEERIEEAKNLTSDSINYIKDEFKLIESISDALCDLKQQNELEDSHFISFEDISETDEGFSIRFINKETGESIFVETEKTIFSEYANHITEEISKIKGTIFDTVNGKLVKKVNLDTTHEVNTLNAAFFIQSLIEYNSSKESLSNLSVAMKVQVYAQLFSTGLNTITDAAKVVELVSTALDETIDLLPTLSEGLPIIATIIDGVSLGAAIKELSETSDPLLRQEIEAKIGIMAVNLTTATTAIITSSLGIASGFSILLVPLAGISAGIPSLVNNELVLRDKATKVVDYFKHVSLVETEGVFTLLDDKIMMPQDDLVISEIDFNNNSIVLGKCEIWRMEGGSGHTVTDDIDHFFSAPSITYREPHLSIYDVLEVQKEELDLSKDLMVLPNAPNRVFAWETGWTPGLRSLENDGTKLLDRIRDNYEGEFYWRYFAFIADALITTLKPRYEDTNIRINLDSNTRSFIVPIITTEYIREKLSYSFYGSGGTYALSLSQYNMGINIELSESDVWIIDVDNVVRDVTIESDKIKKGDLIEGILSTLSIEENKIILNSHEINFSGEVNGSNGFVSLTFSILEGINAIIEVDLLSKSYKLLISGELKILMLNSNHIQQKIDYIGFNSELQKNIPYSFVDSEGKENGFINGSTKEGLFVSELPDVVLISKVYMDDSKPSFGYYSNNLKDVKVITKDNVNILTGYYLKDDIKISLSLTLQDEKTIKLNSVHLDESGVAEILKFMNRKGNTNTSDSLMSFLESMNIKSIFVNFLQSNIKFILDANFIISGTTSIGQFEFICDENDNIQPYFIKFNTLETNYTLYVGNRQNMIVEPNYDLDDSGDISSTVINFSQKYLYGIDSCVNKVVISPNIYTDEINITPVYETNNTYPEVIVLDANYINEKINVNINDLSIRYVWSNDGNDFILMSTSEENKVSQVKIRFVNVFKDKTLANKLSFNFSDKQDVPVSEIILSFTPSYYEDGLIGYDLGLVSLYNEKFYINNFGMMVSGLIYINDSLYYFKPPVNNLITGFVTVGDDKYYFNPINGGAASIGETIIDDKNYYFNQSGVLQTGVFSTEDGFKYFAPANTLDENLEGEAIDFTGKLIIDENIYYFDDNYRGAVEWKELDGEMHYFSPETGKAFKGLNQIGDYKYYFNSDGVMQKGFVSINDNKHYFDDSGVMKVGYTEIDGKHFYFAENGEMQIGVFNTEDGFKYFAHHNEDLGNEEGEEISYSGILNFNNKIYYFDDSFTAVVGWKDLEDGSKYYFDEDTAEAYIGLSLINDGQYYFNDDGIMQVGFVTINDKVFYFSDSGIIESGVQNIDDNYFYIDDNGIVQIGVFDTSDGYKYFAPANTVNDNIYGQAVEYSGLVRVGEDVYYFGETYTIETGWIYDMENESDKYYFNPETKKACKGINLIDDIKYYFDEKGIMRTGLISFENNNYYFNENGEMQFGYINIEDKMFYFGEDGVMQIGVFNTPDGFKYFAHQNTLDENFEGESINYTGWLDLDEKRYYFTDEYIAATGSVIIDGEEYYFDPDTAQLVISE
* marks the source's active call; other numbers are inactive results; i = inactive; . = no result given; + = active, no number.

SMILES	Vc quorum ag	FadD28 FP inh	Mtb BioA inh	TcdB inh
Cc1noc(C)c1S(=O)(=O)N(C)C[C@@H]1OCCCC[C@@H](C)Oc2ccc(NS(=O)(=O)c3ccc(Cl)cc3)cc2C(=O)N([C@@H](C)CO)C[C@@H]1C	.	.	-1	-1
C[C@@H]1CN([C@H](C)CO)S(=O)(=O)c2ccc(Br)cc2O[C@H]1CN(C)Cc1cccnc1	.	.	8	-1
CC(=O)C[C@H]1c2ccccc2S(=O)(=O)N1C1CCCCC1	i	0	-1	14*
COc1ccc(OC)c(N2C(=O)NC(=O)/C(=C/c3ccc([N+](=O)[O-])s3)C2=O)c1	1	21*	4	1
C[C@H]1CN([C@@H](C)CO)C(=O)c2cccc(NC(=O)C3CCOCC3)c2O[C@@H]1CN(C)S(C)(=O)=O	.	.	-2	0
COc1ccc(C)c2sc(NC(=O)c3cccc(N4C(=O)CCC4=O)c3)nc12	0	-3	0	0
O=C(C[C@@H]1C=C[C@@H](NC(=O)CN2CCOCC2)[C@@H](CO)O1)NCc1cccc(F)c1	.	.	3	-3
CN1C(=O)c2cc(NS(=O)(=O)c3ccc(Cl)cc3)ccc2OC[C@@H]2O[C@H](CC(=O)N3CCc4ccccc4C3)CC[C@H]21	.	.	-4	-1
COc1ccc2c3c(n(C)c2c1)[C@H](CO)N(Cc1ccccc1F)CC31CCN(CC2CC2)CC1	.	.	.	-5
CCCCNC(=O)c1sc(=S)n2c1[nH]c(=O)c1ccccc12	-3	24*	3	.
Cc1ccc(C)c2sc(NC(=O)c3ccc(N4C(=O)CCC4=O)cc3)nc12	-1	-1	0	23*
Oc1c(Cl)cc(Cl)cc1CN1CCN(Cc2ccccc2)CC1	i	-2	0	2
O=C(NC1CCCCC1)C(=O)c1c(-c2ccccc2)[nH]c2ccccc12	+	-2	2	-1
N=c1n(Cc2ccccc2)c2ccccc2n1CC(O)c1ccco1 (configuration not stated)	i	13*	-11	.
CNC(=O)C[C@H]1CC[C@@H]2[C@H](COc3ccc(NC(=O)Nc4ccc(C)cc4)cc3C(=O)N2C)O1	.	.	2	11*
CNC(=O)C[C@H]1CC[C@@H]2[C@@H](COc3ccc(NS(=O)(=O)c4ccccc4C)cc3C(=O)N2C)O1	.	.	0	7
CNC(=O)C[C@H]1CC[C@@H]2[C@H](COc3ccc(NC(=O)c4ccc(OC)cc4)cc3C(=O)N2C)O1	.	.	13	17*
CCOc1ccc(CCNC(=O)c2ccc3c(=O)[nH]c4c(C(=O)NC(C)C)sc(=S)n4c3c2)cc1	0	21*	-3	0
COc1ccc(S(=O)(=O)N2CCOCC2)cc1NC(=O)COC(=O)c1[nH]c(C)c(C(C)=O)c1C	-1	-3	-1	13*
Cc1noc(C)c1NC(=O)Nc1ccc2c(c1)C(=O)N([C@@H](C)CO)C[C@H](C)[C@@H](CN(C)Cc1ccc(-c3ccccc3)cc1)O2	.	.	-3	0
Cn1cc(C(=O)C(=O)NC2CCCCC2)c2ccccc21	80*	1	-1	2
CNC(=O)C[C@@H]1CC[C@@H]2[C@H](COc3ccc(NS(=O)(=O)c4ccccc4C)cc3C(=O)N2C)O1	.	.	-1	15*
CCc1noc(C)c1C(=O)Nc1cc(S(=O)(=O)N2CCOCC2)ccc1OC(C)C	-2	16*	1	-1
Oc1c(Cl)cccc1Cc1cc(Cl)cc(Cl)c1O	-1	12*	3	0
O=C(NC1CC1)C(=O)c1c(-c2ccccc2)[nH]c2ccccc12	0	-1	2	0
SMILES	Vc quorum ag	FadD28 FP inh	Mtb BioA inh	TcdB inh
CNC(=O)C[C@H]1CC[C@@H]2[C@@H](COc3ccc(NC(=O)c4ccc(OC)cc4)cc3C(=O)N2C)O1	.	.	7	12*
O=C(NC1CCCCC1)c1sc(=S)n2c1[nH]c(=O)c1ccccc12	i	2	3	.
O=C(NCCc1ccc(Cl)cc1)c1ccc2c(=O)[nH]c3c(C(=O)NCC4CCCO4)sc(=S)n3c2c1 (configuration not stated)	.	.	.	1
O=C(NCC1CCCO1)c1sc(=S)n2c1[nH]c(=O)c1ccc(C(=O)N3CCCCC3)cc12 (configuration not stated)	i	10.0*	2	.
CC=Cc1ccc2n(c1=O)C[C@H]1[C@H](CO)[C@@H](C(=O)NC3CCCC3)N(C(=O)C3CC3)[C@@H]21 (mixture of isomers)	.	.	.	1
O=C(NCCc1ccccc1)c1ccc2c(=O)[nH]c3c(C(=O)NCC4CCCO4)sc(=S)n3c2c1 (configuration not stated)	0	61*	5	2

Source: PubChem (Broad Institute)
